Data taken from the supplement of paper PMC10849652.
The full data set covers some 8,800 targets. This sample favours those with a hit. About 0.5% of all pairs of compound and target were hits.

Columns and labels:
Experiment in all cases: log2 fold change, soluble protein after heating vs DMSO (PISA); higher = thermal stabilisation; K562 lysate, 10 uM; active = over 0.2 and 3.5 SD of the protein, either way, in both replicates (recomputed)
lapatinib = compound: CS(=O)(=O)CCNCc1ccc(-c2ccc3ncnc(Nc4ccc(OCc5cccc(F)c5)c(Cl)c4)c3c2)o1 [lapatinib]
How it was run: (§1)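 Thermal stability, expressed as log-two fold change relative to solvent controls, is given from duplicates. Crude K562 extract in PBS pH 7.4 with 1 mM MgCl2, at 1 mg/mL protein, was treated with 10 μM compound for 30 min and heated in aliquots for 3 min across 48°C-58°C. After pooling, adjustment to 0.5% NP-40 at 4°C and centrifugation at 21,000xg for 90 min, supernatant protein was measured by TMTpro 16plex LC-MS/MS with channel sums equalised.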

pictilisib = compound: CS(=O)(=O)N1CCN(Cc2cc3nc(-c4cccc5[nH]ncc45)nc(N4CCOCC4)c3s2)CC1 [pictilisib]
How it was run: as §1

crizotinib = compound: C[C@@H](Oc1cc(-c2cnn(C3CCNCC3)c2)cnc1N)c1c(Cl)ccc(F)c1Cl [crizotinib]
How it was run: as §1

[1] = compound: C[C@H](C1=CC=C(C=C1)C(=O)NC2=C3C=CNC3=NC=C2)N
How it was run: as §1

duvelisib = compound: C[C@H](Nc1ncnc2nc[nH]c12)c1cc2cccc(Cl)c2c(=O)n1-c1ccccc1 [duvelisib]
How it was run: as §1

gandotinib = compound: Cc1cc(Nc2cc(CN3CCOCC3)c3nc(C)c(Cc4ccc(Cl)cc4F)n3n2)n[nH]1 [gandotinib]
How it was run: as §1

tozasertib = compound: Cc1cc(Nc2cc(N3CCN(C)CC3)nc(Sc3ccc(NC(=O)C4CC4)cc3)n2)n[nH]1 [tozasertib]
How it was run: as §1

doramapimod = compound: Cc1ccc(-n2nc(C(C)(C)C)cc2NC(=O)Nc2ccc(OCCN3CCOCC3)c3ccccc23)cc1 [doramapimod]
How it was run: as §1

bafetinib = compound: Cc1ccc(NC(=O)c2ccc(CN3CC[C@H](N(C)C)C3)c(C(F)(F)F)c2)cc1Nc1nccc(-c2cncnc2)n1 [bafetinib]
How it was run: as §1

[2] = compound: Cc1cccc(CC(=O)N2CCc3c2ccc(-c2cn(C)c4ncnc(N)c24)c3F)n1
How it was run: as §1

nilotinib = compound: Cc1cn(-c2cc(NC(=O)c3ccc(C)c(Nc4nccc(-c5cccnc5)n4)c3)cc(C(F)(F)F)c2)cn1 [nilotinib]
How it was run: as §1

[3] = compound: Cc1nc(Nc2n[nH]c3c2CN(C(=O)N[C@H](CN(C)C)c2ccccc2)C3(C)C)c2sccc2n1
How it was run: as §1

dasatinib = compound: Cc1nc(Nc2ncc(C(=O)Nc3c(C)cccc3Cl)s2)cc(N2CCN(CCO)CC2)n1 [dasatinib]
How it was run: as §1

[4] = compound: Cc1ncc(-c2ccnc(Nc3ccc(S(C)(=O)=O)cc3)n2)n1C(C)C
How it was run: as §1

[5] = compound: Cn1cc(-c2ccc3c(c2)CCN3C(=O)Cc2cccc(C(F)(F)F)c2)c2c(N)ncnc21
How it was run: as §1

quisinostat = compound: Cn1cc(CNCC2CCN(c3ncc(C(=O)NO)cn3)CC2)c2ccccc21 [quisinostat]
How it was run: as §1

tipifarnib = compound: Cn1cncc1[C@@](N)(c1ccc(Cl)cc1)c1ccc2c(c1)c(-c1cccc(Cl)c1)cc(=O)n2C [tipifarnib]
How it was run: as §1

[6] = compound: NC(=O)Nc1cc(-c2cccc(F)c2)sc1C(=O)N[C@H]1CCCNC1
How it was run: as §1

[7] = compound: NC(=O)c1cnc(N[C@@H]2CCCC[C@@H]2N)nc1Nc1cccc(-n2nccn2)c1
How it was run: as §1

[8] = compound: NC1(c2ccc(-c3nc4ccn5c(=O)[nH]nc5c4cc3-c3ccccc3)cc2)CCC1
How it was run: as §1

Measured: log2 fold change

CBX5 (UniProt P45973)
UniProt P45973, sequence (P45973 whole entry, looked up): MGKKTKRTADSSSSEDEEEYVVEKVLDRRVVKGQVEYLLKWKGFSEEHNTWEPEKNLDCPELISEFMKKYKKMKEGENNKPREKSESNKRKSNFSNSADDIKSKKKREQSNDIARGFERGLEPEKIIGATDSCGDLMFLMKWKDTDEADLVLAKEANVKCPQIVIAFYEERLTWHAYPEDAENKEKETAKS
inactive: lapatinib 0.06 | pictilisib 0.024 | crizotinib -0.023 | [1] -0.187 | duvelisib -0.036 | gandotinib 0.077 | tozasertib 0.006 | doramapimod 0.006 | bafetinib -0.001 | [2] 0.064 | nilotinib 0.014 | [3] 0.011 | dasatinib 0.028 | [4] 0.052 | [5] -0.017 | quisinostat -0.09 | tipifarnib -0.024 | [6] 0.014 | [7] -0.004 | [8] 0.007

CASP7 isoform 3 (UniProt P55210)
UniProt P55210, sequence (P55210 whole entry, looked up): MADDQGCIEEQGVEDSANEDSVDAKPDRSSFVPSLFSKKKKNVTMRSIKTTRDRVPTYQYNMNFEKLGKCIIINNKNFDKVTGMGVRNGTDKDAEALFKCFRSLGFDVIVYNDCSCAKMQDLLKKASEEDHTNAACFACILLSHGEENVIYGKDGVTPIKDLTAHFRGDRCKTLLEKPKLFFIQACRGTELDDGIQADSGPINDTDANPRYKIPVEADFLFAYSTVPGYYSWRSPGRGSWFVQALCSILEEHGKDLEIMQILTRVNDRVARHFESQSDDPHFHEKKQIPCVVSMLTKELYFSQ
inactive: lapatinib -0.055 | pictilisib 0.037 | crizotinib -0.07 | duvelisib 0.009 | tozasertib 0.049 | doramapimod 0.029 | bafetinib -0.054 | nilotinib -0.042 | [3] 0.01 | dasatinib -0.091 | [4] 0.05 | [5] 0.226 | quisinostat -0.016 | tipifarnib 0.049 | [6] 0.022 | [7] 0.106 | [8] 0.063

CCNY (UniProt Q8ND76)
UniProt Q8ND76, sequence (Q8ND76 whole entry, looked up): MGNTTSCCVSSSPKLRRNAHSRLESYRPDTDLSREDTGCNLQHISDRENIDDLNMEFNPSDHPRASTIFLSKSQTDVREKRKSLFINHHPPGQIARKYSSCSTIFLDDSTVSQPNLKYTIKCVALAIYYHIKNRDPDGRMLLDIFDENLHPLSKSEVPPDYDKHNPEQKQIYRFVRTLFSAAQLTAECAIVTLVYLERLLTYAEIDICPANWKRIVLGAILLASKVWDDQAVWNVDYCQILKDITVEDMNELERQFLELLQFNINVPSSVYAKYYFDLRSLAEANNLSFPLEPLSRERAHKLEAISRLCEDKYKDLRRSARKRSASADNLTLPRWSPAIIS
inactive: lapatinib -0.061 | pictilisib -0.044 | crizotinib -0.035 | [1] -0.094 | duvelisib -0.057 | gandotinib 0.081 | tozasertib 0.056 | doramapimod 0.033 | bafetinib -0.073 | [2] 0.054 | nilotinib 0.017 | [3] 0.016 | dasatinib -0.021 | [4] 0.05 | [5] 0.065 | quisinostat -0.216 | tipifarnib 0.057 | [6] 0.077 | [7] -0.022 | [8] 0.025

CDC45 isoform 3 (UniProt O75419)
UniProt O75419, sequence (O75419 whole entry, looked up): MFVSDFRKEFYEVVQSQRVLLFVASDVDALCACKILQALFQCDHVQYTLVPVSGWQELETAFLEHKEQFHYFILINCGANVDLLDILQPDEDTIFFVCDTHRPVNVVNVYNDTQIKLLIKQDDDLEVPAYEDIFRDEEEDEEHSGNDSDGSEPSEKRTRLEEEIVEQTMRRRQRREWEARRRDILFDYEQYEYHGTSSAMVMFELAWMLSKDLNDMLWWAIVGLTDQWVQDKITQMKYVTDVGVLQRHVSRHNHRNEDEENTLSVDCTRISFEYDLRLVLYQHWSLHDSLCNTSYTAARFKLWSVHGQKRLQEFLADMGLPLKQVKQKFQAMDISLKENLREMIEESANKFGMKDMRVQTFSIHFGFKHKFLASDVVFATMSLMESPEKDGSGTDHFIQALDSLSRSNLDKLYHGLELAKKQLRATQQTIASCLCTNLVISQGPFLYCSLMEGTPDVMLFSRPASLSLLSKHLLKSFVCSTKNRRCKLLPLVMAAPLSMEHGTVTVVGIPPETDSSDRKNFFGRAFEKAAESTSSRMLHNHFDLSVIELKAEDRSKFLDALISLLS
inactive: lapatinib -0.036 | pictilisib -0.014 | crizotinib -0.009 | [1] 0.023 | duvelisib -0.007 | gandotinib -0.079 | tozasertib 0 | doramapimod -0.002 | bafetinib -0.077 | [2] -0.018 | nilotinib -0.022 | [3] 0.013 | dasatinib -0.044 | [4] -0.003 | [5] 0.038 | quisinostat 0.015 | tipifarnib -0.022 | [6] 0.047 | [7] 0.003 | [8] -0.058

ATP2B4 (UniProt P23634)
UniProt P23634, sequence (P23634 whole entry, looked up): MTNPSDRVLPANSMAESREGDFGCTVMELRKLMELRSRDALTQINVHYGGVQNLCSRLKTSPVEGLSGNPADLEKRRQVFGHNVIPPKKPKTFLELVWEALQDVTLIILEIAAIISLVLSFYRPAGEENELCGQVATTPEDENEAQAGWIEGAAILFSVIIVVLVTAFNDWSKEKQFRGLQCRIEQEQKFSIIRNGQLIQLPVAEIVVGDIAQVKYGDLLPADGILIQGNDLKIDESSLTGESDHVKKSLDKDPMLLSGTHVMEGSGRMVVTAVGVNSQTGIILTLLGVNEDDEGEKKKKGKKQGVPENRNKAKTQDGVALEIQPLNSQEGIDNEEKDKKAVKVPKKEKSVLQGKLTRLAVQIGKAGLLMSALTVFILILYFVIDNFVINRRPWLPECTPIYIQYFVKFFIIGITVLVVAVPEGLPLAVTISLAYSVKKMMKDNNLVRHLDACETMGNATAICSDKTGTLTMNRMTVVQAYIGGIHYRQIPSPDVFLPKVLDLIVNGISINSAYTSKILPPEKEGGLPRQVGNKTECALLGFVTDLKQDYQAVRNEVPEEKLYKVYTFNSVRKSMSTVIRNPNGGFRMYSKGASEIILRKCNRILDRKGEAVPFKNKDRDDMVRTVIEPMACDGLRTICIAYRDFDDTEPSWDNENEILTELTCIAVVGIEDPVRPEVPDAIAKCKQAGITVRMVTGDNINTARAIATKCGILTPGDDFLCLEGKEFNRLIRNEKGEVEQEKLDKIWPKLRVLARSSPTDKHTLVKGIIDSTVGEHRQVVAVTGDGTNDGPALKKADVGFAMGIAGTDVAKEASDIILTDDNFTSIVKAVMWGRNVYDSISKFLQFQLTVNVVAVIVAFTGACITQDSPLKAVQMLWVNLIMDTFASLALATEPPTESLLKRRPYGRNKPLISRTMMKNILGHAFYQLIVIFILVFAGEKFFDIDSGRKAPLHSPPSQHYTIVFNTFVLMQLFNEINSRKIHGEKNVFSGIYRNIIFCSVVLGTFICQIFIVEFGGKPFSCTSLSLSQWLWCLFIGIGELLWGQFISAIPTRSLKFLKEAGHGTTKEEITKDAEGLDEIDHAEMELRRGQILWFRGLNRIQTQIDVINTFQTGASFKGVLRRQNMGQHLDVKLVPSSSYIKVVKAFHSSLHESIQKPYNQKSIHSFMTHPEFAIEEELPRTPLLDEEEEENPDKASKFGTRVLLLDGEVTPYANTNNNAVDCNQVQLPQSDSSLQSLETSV
inactive: lapatinib -0.022 | pictilisib -0.018 | crizotinib 0.018 | [1] -0.166 | duvelisib 0.053 | gandotinib 0.082 | tozasertib 0.046 | doramapimod 0.049 | bafetinib -0.125 | nilotinib -0.05 | [3] 0.098 | dasatinib -0.031 | [4] 0.003 | [5] 0.021 | quisinostat 0.164 | tipifarnib -0.028 | [6] -0.019 | [7] 0.019 | [8] 0.008
active: [2] 0.221

BLOC1S6 (UniProt Q9UL45)
UniProt Q9UL45, sequence (Q9UL45 whole entry, looked up): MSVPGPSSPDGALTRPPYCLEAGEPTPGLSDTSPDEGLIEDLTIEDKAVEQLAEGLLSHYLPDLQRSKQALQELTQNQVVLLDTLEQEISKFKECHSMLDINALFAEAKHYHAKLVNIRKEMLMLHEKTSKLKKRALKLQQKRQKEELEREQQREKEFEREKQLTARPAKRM
inactive: lapatinib -0.018 | pictilisib -0.037 | crizotinib 0.062 | [1] 0.048 | duvelisib 0.021 | gandotinib 0.031 | tozasertib -0.11 | doramapimod -0.011 | bafetinib 0.033 | [2] -0.066 | nilotinib -0.073 | [3] 0.036 | dasatinib 0.093 | [4] 0.093 | [5] -0.008 | quisinostat 0.042 | tipifarnib -0.063 | [6] -0.049 | [7] -0.023 | [8] 0.096

AURKA (UniProt O14965)
UniProt O14965, sequence (O14965 whole entry, looked up): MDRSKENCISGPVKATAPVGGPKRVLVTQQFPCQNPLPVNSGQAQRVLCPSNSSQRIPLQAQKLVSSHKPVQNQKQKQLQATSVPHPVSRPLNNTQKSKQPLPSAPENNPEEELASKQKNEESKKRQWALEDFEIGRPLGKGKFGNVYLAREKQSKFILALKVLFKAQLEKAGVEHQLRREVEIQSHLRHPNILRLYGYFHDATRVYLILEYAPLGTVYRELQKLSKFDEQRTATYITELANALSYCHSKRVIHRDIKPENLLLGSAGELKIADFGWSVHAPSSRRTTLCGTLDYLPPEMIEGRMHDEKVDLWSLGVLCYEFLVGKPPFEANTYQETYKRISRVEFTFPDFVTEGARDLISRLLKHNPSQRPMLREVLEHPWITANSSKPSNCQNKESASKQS
active: gandotinib 1
inactive: lapatinib -0.101 | pictilisib 0.112 | [1] -0.071 | duvelisib -0.006 | doramapimod -0.061 | bafetinib -0.09 | [2] -0.062 | nilotinib -0.065 | [3] 0.209 | dasatinib 0.226 | [4] 0.174 | [5] 0.027 | quisinostat -0.117 | tipifarnib -0.088 | [6] 0.18 | [7] -0.04 | [8] -0.05

CARHSP1 (UniProt H3BNU9)
inactive: lapatinib -0.101 | pictilisib -0.186 | [1] 0.16 | gandotinib -0.329 | bafetinib 0 | [2] 0.341 | nilotinib -0.196 | [3] 0.149 | [4] 0.238 | tipifarnib 0.108 | [7] -0.059
